Screening data as filed in PubChem BioAssay.
SARS PLpro yeast – blocks SARS-CoV papain-like protease in a yeast assay | S. cerevisiae expressing SARS-CoV PLpro, growth rescue | Potency, µM (highest dose often 32.9 µM), most hits filed as activators | 0.19% of 330,000 active; calls by dose curve; also: nearly all actives have a fitted effect of over 55% in size
AmpC no deterg – inhibitors of E. coli AmpC beta-lactamase without detergent. 0.52% of 330,000 active. AmpC nitrocefin hydrolysis, absorbance 480 nm, 0.0001% Triton. Potency, µM (doses to about 57.1 µM), most hits filed as inhibitors. P00811; also: nearly all actives have a fitted effect of over 20% in size
Target sequence (P00811 whole entry, looked up): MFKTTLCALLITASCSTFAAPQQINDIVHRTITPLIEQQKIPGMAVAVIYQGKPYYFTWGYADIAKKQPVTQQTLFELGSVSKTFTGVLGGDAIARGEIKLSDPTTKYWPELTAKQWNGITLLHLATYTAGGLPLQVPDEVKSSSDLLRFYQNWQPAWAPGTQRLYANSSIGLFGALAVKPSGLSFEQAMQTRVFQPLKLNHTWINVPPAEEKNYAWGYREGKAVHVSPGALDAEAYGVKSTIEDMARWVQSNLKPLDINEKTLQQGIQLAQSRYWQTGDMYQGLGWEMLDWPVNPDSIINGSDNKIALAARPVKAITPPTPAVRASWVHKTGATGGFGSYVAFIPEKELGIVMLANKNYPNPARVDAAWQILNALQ
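AmpC (5.3 nM in the dispensed reagent) in 20 mM phosphate pH 7.0 with 0.01% (detergent screen) or 0.0001% Triton X-100 was preincubated with compounds for 15 min at room temperature. Nitrocefin was then added from an 800 uM solution, and hydrolysis was followed at 480 nm.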
AmpC inh detg – inhibitors of E. coli AmpC beta-lactamase with detergent | 0.041% of 370,000 active | AmpC hydrolysis of nitrocefin, absorbance 480 nm, 0.01% Triton | Potency, µM (series often up to 114 µM), hits mostly inhibitors | AID 485294; also: nearly all actives have a fitted effect of over 25% in size
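AmpC (5.3 nM in the dispensed reagent) in 20 mM phosphate pH 7.0 with 0.01% (detergent screen) or 0.0001% Triton X-100 was preincubated with compounds for 15 min at room temperature. Nitrocefin was then added from an 800 uM solution, and hydrolysis was followed at 480 nm.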
AMA1-RON2 inh – AMA1-RON2 (P. falciparum) interaction inhibition; 0.2% of 360,000 active; Potency, µM (doses to about 58.2 µM), usual class: inhibitors; AlphaScreen AMA1-biotinylated RON2 peptide binding; also: nearly all actives have a fitted effect of over 45% in size
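AMA1 (3D7) with his tag at 25 nM final met compounds first, then biotinylated RON2 peptide at 25 nM; detection used donor plus acceptor beads, 10 µg/mL apiece, read by AlphaScreen after 30 min at room temperature.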
Shiga inhibitor – Shiga toxin inhibition. Vero cells, Shiga toxin protein synthesis inhibition reporter. inhibition, % at 38.7 µM. 9.2% of 290,000 active. AID 2315; in the data active = inhibition mostly above about 28%, no sharp cut-off; inactive = mostly below about 43%
Cycloheximide cs – counter-screen hit for Shiga toxin inhibitors, cycloheximide. cell reporter, cycloheximide protein synthesis inhibition counterscreen. max response, %. 12% of 300,000 active. AID 2314; in the data active = max response mostly above about 13%, no sharp cut-off; inactive = mostly below about 14%; also: read at 38.3 µM for the half of the compounds with a filed dose
A number is an active result; . = inactive; ? = inconclusive; / = no result shown; + = active, no number; [ ] = dose if it differs, or a comment. The entries come from a sample that favours hits as a whole. Unless noted, calls follow the shape of the dose curve; as a rule, active = well fitted curve in the direction sought with a large enough effect; inconclusive = small, poorly fitted or top-dose-only effect, or another doubt; inactive = no such curve, though single readings can be large; an effect the other way counts as inactive or inconclusive.

SMILES | SARS PLpro yeast | AmpC no deterg | AmpC inh detg | AMA1-RON2 inh | Shiga inhibitor | Cycloheximide cs
COc1ccc(NC(=O)COC(=O)CNC(=O)c2cc(OC)c(OC)c(OC)c2)cc1 | . | . | . | . | . | .
CC(C)=CC(=O)OCc1cc([N+](=O)[O-])cc2c1OCOC2 | . | . | . | . | 88 | 65
COc1ccc(N(CC(=O)Nc2ccc3c(c2)OCCO3)S(=O)(=O)c2c(C)noc2C)cc1 | . | . | . | . | . | 11
CN1CCN(Cc2c(O)ccc3cc(-c4ccccc4)c(=O)oc23)CC1 | / | / | . | / | / | /
CC(NC(=O)CCCN1C(=O)c2ccccc2C1=O)c1ccc2c(c1)CCCC2 (stereo not drawn) | . | . | . | . | . | .
COc1ccc(Oc2nccc(-c3ccc(Cl)cc3)n2)cc1 | . | . | . | . | . | .
NNC(=O)c1ccc(CSc2cccc3cccnc23)cc1 | . | .[11.4 µM] | ? | . | . | 23.1
COc1cccc(/C=C/c2nc3c(cnn3-c3ccccc3)c(=O)[nH]2)c1 | . | . | . | . | . | 15
COc1cccc(NC(=O)c2cccc(C(=O)Nc3cccc(OC)c3)c2)c1 | . | . | . | . | . | .
O=C(NC(=S)Nc1ccc2c(c1)OCCO2)c1ccccc1 | . | . | . | . | 73 | 55
O=C(Nc1cccs1)NC1CCCC1 | . | . | . | . | . | 25
Cc1csc(SCC(=O)Nc2ccccc2)n1 | . | . | . | . | 65.5 | 11.3
O=C(O)CCSc1nnc(-c2ccc(Cl)cc2Cl)o1 | / | / | . | / | / | /
O=C(CSc1ncc(-c2ccccc2)n1-c1ccccc1)NCc1ccco1 | . | . | . | ? | . | .
O=C(Nc1nc(-c2cc3ccccc3o2)cs1)c1ccc(S(=O)(=O)N2CCCC2)cc1 | . | 18µM | . | . | . | .
O=C(O)c1ccc2c(c1)C(=O)N([C@H](Cc1c3ccccc3cc3ccccc13)C(=O)O)C2=O | . | . | ? | / | . | .
O=C(Nc1ccccc1Cl)c1ccc(-c2ccccn2)s1 | . | . | . | . | 64 | 49
CCOC(=O)C1CCCN(C(=O)c2c(-c3ccccc3)noc2C)CC1 (stereo not drawn) | / | / | / | . | / | /
O=C(O)[C@H](CSCc1ccccc1)NS(=O)(=O)c1ccc(F)cc1 | . | . | . | .[2.32 µM] | . | .
CCCN(CC(=O)Nc1ccccc1OC)C(=O)c1cccc(S(=O)(=O)NCc2ccccc2)c1 | . | . | . | . | / | /
CCN(CC)CCOc1c(Br)ccc2c1sc1nc3n(c(=O)c12)CCC3 | . | . | . | . | . | .
CC(=O)Oc1ccc(S(=O)(=O)c2ccc(OC(C)=O)cc2)cc1 | . | . | . | . | . | .
COc1ccc(CCNC(=O)CCn2c(=O)c3cccn3c3cccnc32)c(OC)c1OC | / | / | . | / | / | /
Cc1ccccc1NC(=O)CSc1nc2ccc(NC(=O)c3cccs3)cc2s1 | / | / | . | / | / | /
CC(=O)Oc1c(-c2ccc(Br)o2)oc2ccccc2c1=O | . | . | . | . | . | 13
SMILES | SARS PLpro yeast | AmpC no deterg | AmpC inh detg | AMA1-RON2 inh | Shiga inhibitor | Cycloheximide cs
O=C(N[C@@H](Cc1ccccc1)C(=O)OCc1ccccc1)c1nc[nH]c1C(=O)N1CCc2ccccc2C1 | . | . | . | . | . | 18.1
COc1ccc(C(=O)Nn2c(SCC(=O)c3ccc(Cl)cc3)nc3ccccc3c2=O)cc1 | . | . | . | . | . | 17
CCN(CC)CCn1c(N)nc2ccccc21 | . | . | . | . | . | .
Cc1snc(SCc2ccc(Cl)cc2)c1C#N | . | . | . | . | . | 10.9
O=C1c2ccccc2C(=O)C1c1ccncc1 | . | . | . | . | . | 22
O=C1CCC/C(=N\NC(=O)c2ccc(CSc3cccc4cccnc34)cc2)C1 | . | . | ? | . | . | .
Cc1cc(=O)c2c(o1)CC(C)(C)CC2=O | .[6.58 µM] | . | ? | . | . | .
CC(C)NCc1nnc(-c2ccccc2Cl)o1 | . | . | . | . | 39 | .
Cc1noc(C)c1COc1cccc(C(=O)Nc2ccc(OCc3ccccc3)cc2)c1 | . | . | . | . | . | 12
COc1cccc(CN2CC(C(=O)N3CCSCC3)CCC2=O)c1 (stereo not drawn) | / | / | / | . | / | /
CCn1nc(C)cc1C(=O)N1CCc2c([nH]c3ccccc23)C1c1cc(F)ccc1F (stereo not drawn) | . | . | . | . | 82.0 | 55.4
COc1ccc(C(=O)CC(=O)C(=O)Nc2cc(OC)ccc2OC)cc1 | . | . | . | . | . | .
CCN(CC)CCC(c1ccc(N(C)C)cc1)c1c(OC)cc(OC)c2c(-c3ccccc3)cc(=O)oc12 (stereo not drawn) | . | . | . | 18µM | . | .
CCOc1ncccc1C(=O)OCC(=O)Nc1ccc(-c2nc3ccc(C)cc3s2)cc1 | . | ? | ? | . | 128 | 76
CCCCCCC1CCC(c2nc(-c3ccncc3)no2)CC1 (stereo not drawn) | . | . | ? | . | . | .
COc1ccc(-c2nnc3ccc(SCC(=O)N4CCCC4)nn23)cc1 | . | . | ? | . | . | .
CC(C)Oc1cccc(-c2cc(C(=O)N3CCN(c4ncccn4)CC3)c3ccccc3n2)c1 | . | . | . | / | 68 | 43
C=CCn1c(O)c(/C(CC)=N/NC(=S)Nc2ccccc2)c(=O)[nH]c1=O | . | . | . | . | 63 | 35
N/C(=N\OC(=O)c1ccc2ccccc2c1)c1ccccc1Cl | . | . | . | . | 176.4 | 50.8
Cc1cccc(NC(=O)CSc2nnc([C@@H]3CCCN3C(=O)OC(C)(C)C)o2)c1C | . | . | ? | . | . | .
Cc1ccc(OCc2cn3cccnc3n2)cc1 | . | . | . | . | 103.9 | 54.7
CCN(CC)c1ccc(C(=O)NNC(=O)c2ccc3c(=O)n4c(nc3c2)CCC4)cc1 | . | . | ? | . | / | /
CSc1nsc(NC(=O)Cc2ccccc2)n1 | . | . | . | . | 86 | 46
COc1cccc(NC(=O)N2CCC3(CC2)OCCO3)c1 | . | . | ? | . | 60.8 | 31.1
Cc1ccc(C)c(OCc2cc(C(=O)N(C)Cc3nccn3C)no2)c1 | . | . | . | . | . | .
SMILES | SARS PLpro yeast | AmpC no deterg | AmpC inh detg | AMA1-RON2 inh | Shiga inhibitor | Cycloheximide cs
Cc1ccc(C)c(-c2csc(-c3cccnc3)n2)c1 | . | . | . | . | / | 21.2
CCc1ccccc1NC(=O)CN(C1CCCCC1)S(C)(=O)=O | . | . | . | . | / | .
CC(C)(C)c1nc2scc(-c3ccc(Cl)cc3)c2c(=O)o1 | . | . | . | . | . | .
Cc1ccsc1/C=N/NC(=O)c1ccc2ccccc2c1 | . | . | ? | . | 73 | 44
O=C(NCc1ccco1)c1cc(-c2ccccn2)nc2ccccc12 | . | . | . | . | . | .
Cc1ccnc(NC(=O)Nc2ccc3c(c2)N(C)C(=O)CS3)c1 | . | . | ? | . | 156 | 83
